Consider 5 compounds from PubChem BioAssay.

The source made the active and inactive calls.

The nature of assay [1]: compounds binding Alexa647 anti-His antibody – biochemical, small-molecule microarray, 635 nm fluorescence, artefact control for SMM control protein annotation, primary screen (AID 1128).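 Also: score merges feature fluorescence with signal-to-noise for each printed compound spot.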 The note with it: higher = more signal.
Assay [2] has as its system Human papillomavirus type 1a E7 protein (residues 1-88). Briefly: HPV1a E7 small-molecule binders, primary screen, biochemical, small-molecule microarray, residues 1-88, 635 nm (AID 1129). The note with it: small-molecule microarray binding, fluorescence 635 nm; higher = more signal.
The target of assay [3] is Focal adhesion kinase 1 (Homo sapiens) (UniProt Q05397). Briefly: PTK2 protein binding on printed compound slides – biochemical, small-molecule microarray, 635/667 nm fluorescence, BSA, DTT, primary screen (AID 1130).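 Also: composite of spot emission at 667 nm and signal to noise over triplicate slides.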 The note with it: 635 nm fluorescence, higher = more signal.
In assay [4] the test system is Fibrinogen (Alexa647-labelled). Briefly: Alexa647-fibrinogen binding to printed small molecules – biochemical, small-molecule microarray, 635/667 nm fluorescence, artefact control for SMM control-protein annotation, profiling panel (AID 1131).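 Also: z-score merges 667 nm fluorescence with per-spot signal-to-noise over triplicate slides.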 The note with it: fibrinogen-A647 binding fluorescence, higher = more signal.
Assay [5] has as its target Follistatin (Homo sapiens) (UniProt P19883). Kind of assay: FST protein binding to printed compounds – biochemical, small-molecule microarray, 635/667 nm fluorescence, primary screen (AID 1132). The note with it: 635 nm fluorescence, higher = more signal.
Assay [6] concerns the target Fibroblast growth factor 2 (Homo sapiens) (UniProt P09038). Briefly: basic fibroblast growth factor binding to printed compounds – biochemical, small-molecule microarray, 635/667 nm fluorescence, primary screen (AID 1133). The note with it: FGF2, fluorescence 635/667, higher = more signal.
Assay [7] in a line: JC-1 mitochondrial potential readout, lung cancer cells – cell-based, A549, JC-1 fluorescence, basal, 24 h, 100 nL, profiling panel (AID 1138).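 Also: A549 lung adenocarcinoma cells under basal conditions with no added stimulus; test concentration not given here.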 The note with it: higher = more signal.
The next assay concerns Lefty1. Kind of assay: Lefty1 protein binding to printed compounds – biochemical, small-molecule microarray, 635/667 nm fluorescence, primary screen (AID 1139). The note with it: fluorescence 635/667, higher = more signal.
Assay [8] deals with wheat germ agglutinin (Triticum aestivum), Alexa647-labelled. Briefly: Alexa647-WGA lectin binding to printed small molecules – biochemical, small-molecule microarray, 635/667 nm fluorescence, artefact control for SMM control-protein annotation, profiling panel (AID 1140).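 Also: score merges 667 nm feature emission with signal to noise over triplicate slides.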 The note with it: WGA-A647 binding, 635 nm fluorescence, higher = more signal.
The target in assay [9] is Luciferin 4-monooxygenase (Photinus pyralis) (UniProt P08659). Kind of assay: inhibition of purified Photinus pyralis luciferase – biochemical, luminescence, purified enzyme, 2006 set, primary screen (AID 1141).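 Also: cell-free assay with purified firefly luciferase at 100 ng per well in PBS; test concentration not given here.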 The note with it: purified firefly luciferase, SteadyGlo luminescence, 30 min; higher = more signal, called active from +8 up or from −8 down.
Assay [10] concerns Wnt5a (protein binding on small-molecule microarray). Briefly: small molecules binding Wnt5a protein – biophysical, small-molecule microarray, 635/667 nm fluorescence, primary screen (AID 1142).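 Also: fluorescence read at 667 nm with signal to noise per printed feature.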 The note with it: 635 nm fluorescence, higher = more signal.
Assay [11] can be described thus: ATP-based viability of Huh7 replicon cells – cell-based, CellTiter-Glo luminescence, basal, 48 h, cytotoxicity control for HCV replication inhibitor project, primary screen (AID 1143).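 Also: Huh7 hepatoma cells carrying a hepatitis C replication reporter with no stimulus; test concentration not given here.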 The note with it: higher = more signal, called active from +8 up or from −8 down. (A replicon is a self-replicating genome or part of one, used to study replication in cells.)
The nature of assay [12]: basal CRE-LacZ reporter activity in PC12 – cell-based, unstimulated, primary screen (AID 1145). The note with it: no forskolin, luminescence, 4.5 h, higher = more signal, called active from +8 up or from −8 down.
A short description of assay [13]: forskolin-driven CRE-LacZ activity in PC12 – cell-based, CRE-LacZ reporter, forskolin-stimulated, primary screen (AID 1146).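 Also: PC12 cells with 6xCRE LacZ reporter stimulated by forskolin 10 µM; beta-galactosidase reporter signal reflecting CREB driven transcription.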 The note with it: luminescence, 4.5 h, higher = more signal, called active from +8 up or from −8 down.
The target in assay [14] is Streptavidin (Streptomyces avidinii) (UniProt P22629). Kind of assay: compounds binding control protein streptavidin – biophysical, small-molecule microarray, 635/667 nm fluorescence, artefact control for SMM compound annotation, primary screen (AID 1147).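 Also: signal reflects streptavidin binding to arrayed compounds as a control protein.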 The note with it: higher = more signal.
Assay [15] in a line: probe aInhba binding on compound microarray – biochemical, small-molecule microarray, 635/667 nm fluorescence, primary screen (AID 1148).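 Also: score merges 667nm spot fluorescence with signal-to-noise for antibody binding to printed compounds.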 The note with it: higher = more signal.
The target of assay [16] is Torsin-1A (Homo sapiens) (UniProt O14656). Briefly: TOR1A wild-type binding on microarray – cell lysate, small-molecule microarray, lysate, 635/667 nm, primary screen (AID 1149). The note with it: COS7 hTOR1A-WT lysate, 635 nm fluorescence, higher = more signal.
For assay [17] the target is unchanged. Briefly: torsin A mutant lysate binding on microarrays – cell lysate, small-molecule microarray, COS7 lysate, 635/667 nm fluorescence, primary screen (AID 1150).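 Also: score pools 667 nm emission and signal to noise measuring lysate protein binding.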 The note with it: COS7 hTOR1A mutant lysate, 635 nm fluorescence, higher = more signal.
Assay [18] concerns Sonic hedgehog protein (Shh). Kind of assay: Sonic hedgehog microarray binding compounds – biochemical, small-molecule microarray, 635/667 nm fluorescence, primary screen (AID 1151).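 Also: Shh protein binding to compounds spotted on small-molecule microarray slides; score combines spot fluorescence intensity with signal-to-noise across triplicate slides.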 The note with it: 635 nm fluorescence, higher = more signal.

Chain of Focal adhesion kinase 1 (Homo sapiens) (Q05397 whole entry, looked up): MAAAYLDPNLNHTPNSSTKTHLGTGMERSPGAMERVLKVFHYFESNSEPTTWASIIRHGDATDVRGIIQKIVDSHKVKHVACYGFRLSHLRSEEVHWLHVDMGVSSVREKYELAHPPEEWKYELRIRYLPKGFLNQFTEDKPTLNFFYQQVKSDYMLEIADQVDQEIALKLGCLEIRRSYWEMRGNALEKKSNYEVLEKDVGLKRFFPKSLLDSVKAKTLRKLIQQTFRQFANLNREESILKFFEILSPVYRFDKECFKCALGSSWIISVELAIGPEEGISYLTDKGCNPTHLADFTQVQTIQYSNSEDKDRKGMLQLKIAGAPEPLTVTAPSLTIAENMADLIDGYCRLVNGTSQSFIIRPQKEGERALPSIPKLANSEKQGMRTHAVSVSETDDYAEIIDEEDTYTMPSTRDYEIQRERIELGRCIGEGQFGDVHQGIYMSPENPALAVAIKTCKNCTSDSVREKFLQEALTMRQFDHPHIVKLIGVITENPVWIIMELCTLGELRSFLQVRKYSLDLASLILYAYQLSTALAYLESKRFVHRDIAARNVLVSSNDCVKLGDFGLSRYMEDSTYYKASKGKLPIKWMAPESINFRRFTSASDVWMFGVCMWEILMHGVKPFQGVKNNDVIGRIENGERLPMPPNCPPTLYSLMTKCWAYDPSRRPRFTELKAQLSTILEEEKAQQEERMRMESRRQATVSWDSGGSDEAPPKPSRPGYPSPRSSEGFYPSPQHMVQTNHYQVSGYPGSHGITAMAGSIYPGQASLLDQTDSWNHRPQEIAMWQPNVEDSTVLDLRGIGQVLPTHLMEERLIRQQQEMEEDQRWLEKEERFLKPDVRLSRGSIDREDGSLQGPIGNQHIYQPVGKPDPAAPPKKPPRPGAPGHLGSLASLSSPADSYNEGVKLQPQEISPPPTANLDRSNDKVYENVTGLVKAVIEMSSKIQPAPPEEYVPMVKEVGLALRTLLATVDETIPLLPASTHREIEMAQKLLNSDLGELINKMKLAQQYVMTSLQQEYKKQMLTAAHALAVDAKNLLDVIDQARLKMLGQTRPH
Chain of Fibroblast growth factor 2 (Homo sapiens) (P09038 whole entry, looked up): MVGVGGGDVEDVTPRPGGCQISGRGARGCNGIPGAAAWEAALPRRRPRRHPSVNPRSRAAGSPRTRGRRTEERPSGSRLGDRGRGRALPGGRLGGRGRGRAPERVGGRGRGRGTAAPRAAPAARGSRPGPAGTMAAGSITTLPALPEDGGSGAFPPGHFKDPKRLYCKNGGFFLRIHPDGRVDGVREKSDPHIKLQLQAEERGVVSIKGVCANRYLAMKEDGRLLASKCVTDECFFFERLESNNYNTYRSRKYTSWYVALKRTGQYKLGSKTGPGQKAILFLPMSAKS
Chain of Luciferin 4-monooxygenase (Photinus pyralis) (P08659 whole entry, looked up): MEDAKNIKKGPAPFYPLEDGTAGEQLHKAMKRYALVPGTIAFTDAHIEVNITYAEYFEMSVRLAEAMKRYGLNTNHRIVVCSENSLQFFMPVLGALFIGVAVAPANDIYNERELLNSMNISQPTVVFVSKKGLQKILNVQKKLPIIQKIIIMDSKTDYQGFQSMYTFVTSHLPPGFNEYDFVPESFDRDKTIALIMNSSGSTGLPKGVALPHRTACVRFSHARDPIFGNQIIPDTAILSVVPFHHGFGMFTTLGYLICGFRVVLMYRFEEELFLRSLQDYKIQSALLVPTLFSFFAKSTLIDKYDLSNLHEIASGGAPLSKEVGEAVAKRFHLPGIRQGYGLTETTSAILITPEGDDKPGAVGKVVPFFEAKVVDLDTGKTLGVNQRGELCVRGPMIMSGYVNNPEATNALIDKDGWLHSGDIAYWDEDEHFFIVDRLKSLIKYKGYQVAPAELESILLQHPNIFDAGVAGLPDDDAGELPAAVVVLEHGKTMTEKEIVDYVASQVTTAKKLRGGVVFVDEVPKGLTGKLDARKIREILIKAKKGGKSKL
Chain of Follistatin (Homo sapiens) (P19883 whole entry, looked up): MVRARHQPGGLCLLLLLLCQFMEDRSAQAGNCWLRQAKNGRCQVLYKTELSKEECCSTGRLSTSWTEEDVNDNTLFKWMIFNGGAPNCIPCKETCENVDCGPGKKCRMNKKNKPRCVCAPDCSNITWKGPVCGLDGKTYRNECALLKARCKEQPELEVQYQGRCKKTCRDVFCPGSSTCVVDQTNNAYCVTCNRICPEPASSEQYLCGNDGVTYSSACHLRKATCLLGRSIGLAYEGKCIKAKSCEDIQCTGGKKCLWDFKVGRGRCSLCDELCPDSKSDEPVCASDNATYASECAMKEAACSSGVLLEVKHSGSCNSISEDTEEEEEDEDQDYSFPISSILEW
Chain of Streptavidin (Streptomyces avidinii) (P22629 whole entry, looked up): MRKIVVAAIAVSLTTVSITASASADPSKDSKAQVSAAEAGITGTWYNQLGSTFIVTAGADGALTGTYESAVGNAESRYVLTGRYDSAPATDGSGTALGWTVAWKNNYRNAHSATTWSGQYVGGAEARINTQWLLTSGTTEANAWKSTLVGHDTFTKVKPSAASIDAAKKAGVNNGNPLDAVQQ
Chain of Torsin-1A (Homo sapiens) (O14656 whole entry, looked up): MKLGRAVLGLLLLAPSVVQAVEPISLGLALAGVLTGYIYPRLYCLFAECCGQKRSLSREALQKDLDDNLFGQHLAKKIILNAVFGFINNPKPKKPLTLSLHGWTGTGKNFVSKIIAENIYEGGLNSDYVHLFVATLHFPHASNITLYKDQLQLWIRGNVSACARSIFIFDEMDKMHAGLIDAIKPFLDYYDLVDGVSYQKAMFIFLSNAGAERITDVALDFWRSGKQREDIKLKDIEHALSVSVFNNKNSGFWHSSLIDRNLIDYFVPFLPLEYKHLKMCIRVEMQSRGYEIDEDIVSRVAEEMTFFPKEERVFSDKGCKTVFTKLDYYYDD

For the compound `CN(C)CCCC[C@@H]1NC(=O)[C@@H]2C[C@H](C(=O)O)[C@H](c3ccc(O)cc3)N2C1=O`, the composite z-score in assay [1] came out at 1.34; in [2], 0.704; in assay [3], 0.324; in [4], 0.166; in assay [5], 1.37; in assay [6] it was 1.35. Also, the composite z-score was determined as 1.64 in the assay with Lefty1; 0.176 in assay [8]; 0.471 in [10]; 0.0842 in [14]; 0.174 in assay [15]; 0.939 in the assay with Torsin-1A (Homo sapiens) [16]. Moreover, the composite z-score with Torsin-1A (Homo sapiens) [17] worked out at 0.395; in assay [18], 1.92. In addition, the z-score in assay [7] was -0.0467; in [9], -0.486 (inactive); in assay [11] it was -3.87 (inactive); in assay [12], 0.415 (inactive); in assay [13] it was -0.183 (inactive).
Consider `CO[C@H]1COC(=O)CC=C[C@H](C)COC(=O)[C@@H](OCc2ccccc2)C=C[C@@H]1C`, for which the composite z-score in assay [1] was 0.507; in assay [2], -0.67; in [3] it was -0.3; in assay [4] it was -0.418; in assay [5], 1.56; in assay [6], 1.83. In addition, the composite z-score is 1.69 with Lefty1; -0.726 in assay [8]; -0.192 in assay [10]; 0.846 in assay [14]; -0.29 in assay [15]; 2.67 with Torsin-1A (Homo sapiens) [16]. For the same compound, the results for the composite z-score (in the assay with Torsin-1A (Homo sapiens) [17]; in [18]) were 2.29 and 2.06, respectively. For the same compound, the z-score in [7] was 0.33; in assay [9], -0.275 (inactive); in assay [11], -4.32 (inactive); in assay [12], 0.252 (inactive); in assay [13], -1.2 (inactive).
In the case of `CO[C@H]1COC(=O)[C@@H](C)NC(=O)CC=C[C@@H](C)[C@H](OC)COC(=O)CC=C[C@@H]1C`, the composite z-score is -0.31 in [1]; -1.46 in [2]; 0.223 in assay [3]; -1.07 in [4]; 1.34 in assay [5]; 1.63 in assay [6]. For the same compound, the composite z-score in the assay with Lefty1 was 1.66; in [8] it was -1.16; in [10], 0.0227; in [14], 0.0569; in assay [15], -0.39; with Torsin-1A (Homo sapiens) [16], 1.45. The composite z-score with Torsin-1A (Homo sapiens) [17] came to 1.69; in assay [18], 2.21. The z-score in [7] was 2.3; in assay [9], -1.38 (inactive); in [11] it was -2.38 (inactive); in assay [12], -0.747 (inactive); in assay [13] it was -1.2 (inactive).
For `COCCOC(=O)N1C(=O)[C@@]2(c3cc(C#CCNC(N)=O)ccc31)[C@H](c1ccc(OCCO)cc1)N1[C@H](c3ccccc3)[C@H](c3ccccc3)OC(=O)[C@H]1[C@@H]2C(=O)N1CCCCCCC1`, the composite z-score in [1] is -0.347; in [2], 0.718; in assay [3], 0.422; in assay [4] it was 0.355; in assay [5] it was 1.35; in assay [6] it was 0.117. Also, the composite z-score amounted to 0.854 with Lefty1; 0.884 in assay [8]; 0.148 in assay [10]; 0.34 in assay [14]; 0.325 in assay [15]; 0.0499 with Torsin-1A (Homo sapiens) [16]. The composite z-score with Torsin-1A (Homo sapiens) [17] is 0.576; in assay [18], 0.932. Besides, the z-score in assay [7] was -0.99; in assay [9], -1.45 (inactive); in assay [11], -2.36 (inactive); in assay [12], -0.0566 (inactive); in [13] it was -1.91 (inactive).
Take `C=CC[C@]1(C(=O)O)N=C(c2ccc(OCCCO)cc2)O[C@H]1c1ccccc1`: the composite z-score is 0.254 in assay [1]; -0.531 in assay [2]; -0.231 in [3]; 0.243 in assay [4]; -0.367 in [5]; -0.503 in [6]. Moreover, the composite z-score in the assay on Lefty1 is -1.09; in assay [8], 1.25; in assay [10], -0.0903; in assay [14] it was 0.0596; in [15], -0.0471; with Torsin-1A (Homo sapiens) [16], -0.753. Moreover, the composite z-score in the assay with Torsin-1A (Homo sapiens) [17] is -0.0649; in [18], -0.712. The z-score was -0.124 in assay [7]; -1.8 (inactive) in assay [9]; -0.551 (inactive) in assay [11]; 1.38 (inactive) in [12]; -1.04 (inactive) in assay [13].
